From PubChem BioAssay (NCI)
This is part of a sample that, as a whole, favours compounds with a hit. Of some 83,000 tested, about 20% had one in any assay.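 Results are percent growth after 48 hours of single-concentration exposure. 100 means growth as in untreated cells, lower positive values show inhibition; negative values down to -100 show cell death.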 Active and inactive are the calls of the source. Rule for the calls: active = growth percent below 10; inactive = the rest.

Key:
Assay in all cases: NCI-60 one-dose screen, 48 h (100 = growth as untreated, 0 = no growth, -100 = all killed)
Details in all cases: 10 µM unless noted
NCI-H23 lung = test system: NCI-H23 lung
NCI-H226 lung = test system: NCI-H226 lung
NCI-H322M lung = test system: NCI-H322M lung
HOP-62 NSCLC = test system: HOP-62 NSCLC
NCI-H460 lung = test system: NCI-H460 lung
786-0 renal = test system: 786-0 renal
MDA-MB-231 breast = test system: MDA-MB-231 breast
SF-268 CNS = test system: SF-268 CNS
M14 melanoma = test system: M14 melanoma
PC-3 prostate = test system: PC-3 prostate
UACC-62 melanoma = test system: UACC-62 melanoma
SK-MEL-28 melanoma = test system: SK-MEL-28 melanoma
SN12C renal = test system: SN12C renal
UO-31 renal = test system: UO-31 renal
OVCAR-5 ovarian = test system: OVCAR-5 ovarian
NCI/ADR-RES ovarian = test system: NCI/ADR-RES ovarian
MDA-MB-435 melanoma = test system: MDA-MB-435 melanoma
SW-620 colon = test system: SW-620 colon
HCT-116 colon = test system: HCT-116 colon
KM12 colon = test system: KM12 colon

Measured: growth

O=C(c1cccs1)C1NO[N+]([O-])=C1c1cccs1 (stereo not given)
inactive: NCI-H322M lung 110% | HOP-62 NSCLC 89.6% | NCI-H460 lung 82.3% | MDA-MB-231 breast 86.2% | SF-268 CNS 109% | PC-3 prostate 57.1% | UACC-62 melanoma 88.7% | SK-MEL-28 melanoma 65.8% | SN12C renal 73.4% | OVCAR-5 ovarian 114% | NCI/ADR-RES ovarian 47.5% | MDA-MB-435 melanoma 72.9% | HCT-116 colon 25.6% | KM12 colon 74.8%
active: NCI-H23 lung 4.55% | NCI-H226 lung -0.733% | 786-0 renal 0.474% | M14 melanoma -40.2% | UO-31 renal -83.3% | SW-620 colon -91.9%

C/C(=C\C(=O)O[C@H]1[C@@H]2[C@H](C)CC[C@H]2[C@]2(C)O[C@@]1(C1CCCCC1)C[C@H]2OC(=O)CO)c1ccccc1
inactive: NCI-H23 lung 50.8% | NCI-H226 lung 41.1% | NCI-H322M lung 84.5% | HOP-62 NSCLC 55.1% | NCI-H460 lung 13.7% | MDA-MB-231 breast 55.5% | SF-268 CNS 26% | M14 melanoma 47.4% | PC-3 prostate 17.9% | UACC-62 melanoma 63.2% | SK-MEL-28 melanoma 64.6% | OVCAR-5 ovarian 82.9% | MDA-MB-435 melanoma 61.7% | SW-620 colon 43.1% | KM12 colon 38.2%
active: 786-0 renal -16% | SN12C renal 7.85% | UO-31 renal -47.2% | NCI/ADR-RES ovarian 7.73% | HCT-116 colon 7.81%

O=C(CCl)NCNC(=O)CCl
inactive: NCI-H23 lung 97.8% | NCI-H226 lung 112% | NCI-H322M lung 100% | HOP-62 NSCLC 97.2% | NCI-H460 lung 103% | 786-0 renal 107% | MDA-MB-231 breast 99.7% | SF-268 CNS 98.1% | M14 melanoma 91.5% | PC-3 prostate 86.4% | UACC-62 melanoma 82% | SK-MEL-28 melanoma 93.7% | SN12C renal 97.7% | UO-31 renal 93.5% | OVCAR-5 ovarian 115% | NCI/ADR-RES ovarian 103% | MDA-MB-435 melanoma 93.9% | SW-620 colon 100% | HCT-116 colon 92.1% | KM12 colon 104%

O=C1C=CC(=O)C2C1C1(Cl)C(Cl)=C(Cl)C2(Cl)C1(Cl)Cl (stereo not given)
inactive: NCI-H23 lung 58% | NCI-H226 lung 56.9% | NCI-H322M lung 77.2% | HOP-62 NSCLC 63.5% | NCI-H460 lung 57.5% | 786-0 renal 73.9% | MDA-MB-231 breast 44.8% | SF-268 CNS 47.6% | M14 melanoma 44.4% | PC-3 prostate 44.3% | UACC-62 melanoma 46.1% | SK-MEL-28 melanoma 67.7% | SN12C renal 67.3% | UO-31 renal 44.9% | OVCAR-5 ovarian 78.3% | NCI/ADR-RES ovarian 47.3% | SW-620 colon 64.7% | HCT-116 colon 36.3% | KM12 colon 38.9%
active: MDA-MB-435 melanoma 3.15%

CCN(CC)CCOc1c(C(C)C)cccc1C(C)C
inactive: NCI-H23 lung 104% | NCI-H226 lung 111% | NCI-H322M lung 88.3% | HOP-62 NSCLC 96.7% | NCI-H460 lung 112% | 786-0 renal 99.6% | MDA-MB-231 breast 109% | SF-268 CNS 107% | M14 melanoma 99.2% | PC-3 prostate 101% | UACC-62 melanoma 99.5% | SK-MEL-28 melanoma 92.1% | SN12C renal 105% | UO-31 renal 94.4% | OVCAR-5 ovarian 90.6% | NCI/ADR-RES ovarian 101% | MDA-MB-435 melanoma 114% | SW-620 colon 106% | HCT-116 colon 95.2% | KM12 colon 99.3%

COc1cccc2c1C(=O)c1c(O)c3c(c(O)c1C2=O)CC(O)(/C(C)=N/NC(=O)CCC(=O)N/N=C(\C)C1(O)Cc2c(O)c4c(c(O)c2C(OC2CC(N)C(O)C(C)O2)C1)C(=O)c1c(OC)cccc1C4=O)CC3OC1CC(N)C(O)C(C)O1 (stereo not given)
inactive: NCI/ADR-RES ovarian 71.8% [5 µM]
active: NCI-H23 lung -44.8% [5 µM] | NCI-H226 lung -68.1% [5 µM] | NCI-H322M lung -31.6% [5 µM] | HOP-62 NSCLC -31.3% [5 µM] | NCI-H460 lung -44.3% [5 µM] | 786-0 renal -14.4% [5 µM] | MDA-MB-231 breast 8.46% [5 µM] | SF-268 CNS -17.3% [5 µM] | M14 melanoma -55.7% [5 µM] | PC-3 prostate -19.3% [5 µM] | UACC-62 melanoma -85.4% [5 µM] | SK-MEL-28 melanoma -56.3% [5 µM] | SN12C renal -5.24% [5 µM] | UO-31 renal -7.96% [5 µM] | OVCAR-5 ovarian -15.4% [5 µM] | MDA-MB-435 melanoma -85.2% [5 µM] | SW-620 colon -23.5% [5 µM] | HCT-116 colon -31.5% [5 µM] | KM12 colon -29.8% [5 µM]

O=C(O)c1[nH]c(=O)[nH]c(=O)c1F
inactive: NCI-H23 lung 93% | NCI-H226 lung 86.2% | NCI-H322M lung 92.5% | HOP-62 NSCLC 124% | NCI-H460 lung 47.9% | 786-0 renal 105% | MDA-MB-231 breast 108% | SF-268 CNS 86.7% | M14 melanoma 86.6% | PC-3 prostate 95.6% | UACC-62 melanoma 79.6% | SK-MEL-28 melanoma 94.7% | SN12C renal 96.3% | UO-31 renal 65.9% | OVCAR-5 ovarian 104% | NCI/ADR-RES ovarian 95% | MDA-MB-435 melanoma 74.7% | SW-620 colon 72.7% | HCT-116 colon 79.3% | KM12 colon 69.3%

ClCCN(CCCl)c1ccc(C=NCCc2c[nH]c3ccccc23)cc1
inactive: NCI-H23 lung 71.7% | NCI-H322M lung 111% | HOP-62 NSCLC 73.1% | NCI-H460 lung 22.6% | 786-0 renal 63.4% | MDA-MB-231 breast 98.8% | SF-268 CNS 72.2% | M14 melanoma 91.6% | PC-3 prostate 57% | UACC-62 melanoma 56.9% | SK-MEL-28 melanoma 108% | SN12C renal 62.7% | UO-31 renal 60.6% | OVCAR-5 ovarian 94.5% | NCI/ADR-RES ovarian 76.2% | MDA-MB-435 melanoma 110% | SW-620 colon 84.4% | HCT-116 colon 79% | KM12 colon 101%
active: NCI-H226 lung -10.5%

CC(C)(C)N(Cc1ccccc1)N=O
inactive: NCI-H23 lung 102% | NCI-H226 lung 91.7% | NCI-H322M lung 101% | HOP-62 NSCLC 99.4% | NCI-H460 lung 107% | 786-0 renal 99% | MDA-MB-231 breast 91.9% | SF-268 CNS 108% | M14 melanoma 103% | PC-3 prostate 98.7% | UACC-62 melanoma 103% | SK-MEL-28 melanoma 106% | SN12C renal 91.9% | UO-31 renal 96.7% | OVCAR-5 ovarian 98.4% | NCI/ADR-RES ovarian 113% | MDA-MB-435 melanoma 102% | SW-620 colon 101% | HCT-116 colon 106% | KM12 colon 104%

CCC1CN1P(=O)(OCCOC)N1CC1CC (stereo not given)
inactive: NCI-H23 lung 114% | NCI-H226 lung 109% | NCI-H322M lung 101% | HOP-62 NSCLC 111% | NCI-H460 lung 111% | 786-0 renal 103% | MDA-MB-231 breast 107% | SF-268 CNS 109% | M14 melanoma 109% | PC-3 prostate 98.2% | UACC-62 melanoma 103% | SK-MEL-28 melanoma 107% | SN12C renal 101% | UO-31 renal 88.6% | OVCAR-5 ovarian 103% | NCI/ADR-RES ovarian 115% | MDA-MB-435 melanoma 98.9% | SW-620 colon 106% | HCT-116 colon 104% | KM12 colon 114%

CC1=C(SCCC(=O)OCC(=O)NCCC[Te]c2ccccc2)C(=O)c2ccccc2C1=O
inactive: 786-0 renal 23.2% | SW-620 colon 22.1%
active: NCI-H23 lung -33.6% | NCI-H226 lung -4.17% | NCI-H322M lung -13.3% | HOP-62 NSCLC -49.1% | NCI-H460 lung -43.1% | MDA-MB-231 breast -34.5% | SF-268 CNS -13.1% | M14 melanoma -52.4% | PC-3 prostate -9.1% | UACC-62 melanoma 2.51% | SK-MEL-28 melanoma -11.4% | SN12C renal 7.58% | UO-31 renal -0.644% | OVCAR-5 ovarian -0.604% | NCI/ADR-RES ovarian -10.5% | MDA-MB-435 melanoma 4.67% | HCT-116 colon -12.9% | KM12 colon 2.96%

CCC(/C=C(C)/C=C/C(=O)c1c(O)c(-c2ccc(O)cc2)c[nH]c1=O)CO (stereo not given)
inactive: NCI-H23 lung 98.4% | NCI-H226 lung 106% | NCI-H322M lung 96% | HOP-62 NSCLC 98% | NCI-H460 lung 93.4% | 786-0 renal 87.6% | MDA-MB-231 breast 111% | SF-268 CNS 45.1% | M14 melanoma 104% | PC-3 prostate 27.7% | UACC-62 melanoma 99.8% | SK-MEL-28 melanoma 105% | SN12C renal 91.7% | UO-31 renal 67.9% | OVCAR-5 ovarian 134% | NCI/ADR-RES ovarian 96.2% | MDA-MB-435 melanoma 80.9% | SW-620 colon 100% | HCT-116 colon 80.1% | KM12 colon 47%

O=CN1N=C(c2ccc3c(c2)OCO3)CC1c1sc(N(CCCl)CCCl)nc1Cl (stereo not given)
inactive: NCI-H23 lung 101% | NCI-H226 lung 95.9% | NCI-H322M lung 75.1% | HOP-62 NSCLC 93% | NCI-H460 lung 105% | 786-0 renal 87.8% | MDA-MB-231 breast 89.9% | SF-268 CNS 93.7% | M14 melanoma 102% | PC-3 prostate 88.2% | UACC-62 melanoma 77.5% | SK-MEL-28 melanoma 101% | SN12C renal 94.8% | UO-31 renal 74.5% | OVCAR-5 ovarian 90.1% | NCI/ADR-RES ovarian 101% | MDA-MB-435 melanoma 97.6% | SW-620 colon 92.9% | HCT-116 colon 83.8% | KM12 colon 93.9%

ClCCN(CCCl)c1nc(Cl)c(C2CC(c3ccccc3)=NN2c2ccccc2)s1 (stereo not given)
inactive: NCI-H23 lung 86.8% | NCI-H226 lung 83.3% | NCI-H322M lung 86.9% | HOP-62 NSCLC 79.5% | NCI-H460 lung 89.1% | 786-0 renal 91.7% | MDA-MB-231 breast 88.1% | SF-268 CNS 88.9% | M14 melanoma 92.4% | PC-3 prostate 75.8% | UACC-62 melanoma 60.9% | SK-MEL-28 melanoma 98.6% | SN12C renal 90.4% | UO-31 renal 72.4% | OVCAR-5 ovarian 99.5% | NCI/ADR-RES ovarian 103% | MDA-MB-435 melanoma 103% | SW-620 colon 86% | HCT-116 colon 78.3% | KM12 colon 98.3%

COC1=CC(=O)OC(CCc2ccc3c(c2)OCO3)C1 (stereo not given)
inactive: NCI-H23 lung 121% | NCI-H226 lung 105% | NCI-H322M lung 132% | HOP-62 NSCLC 106% | NCI-H460 lung 103% | 786-0 renal 112% | MDA-MB-231 breast 114% | SF-268 CNS 101% | M14 melanoma 104% | PC-3 prostate 106% | UACC-62 melanoma 107% | SK-MEL-28 melanoma 117% | SN12C renal 107% | UO-31 renal 101% | OVCAR-5 ovarian 101% | NCI/ADR-RES ovarian 120% | MDA-MB-435 melanoma 112% | SW-620 colon 102% | HCT-116 colon 106% | KM12 colon 109%
